PubChem BioAssay
Calls of active or inactive are those of the source.

Assays:
[1] = tested on: Plasmodium falciparum Sir2 (PF13_0152, Sir2A); test: pfSir2 binders on small-molecule microarrays, primary screen, biochemical, small-molecule microarray, 635 nm fluorescence (AID 1098); settings: small-molecule microarray binding, fluorescence 635 nm; higher = more signal;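 note: score merges spot fluorescence intensity with its signal-to-noise ratio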
[2] = small-molecule microarray binders of probe aDKK1, primary screen, biochemical, biotinylated probe, 635/667 nm fluorescence (AID 1099); settings: higher = more signal;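 note: score merges 667nm spot fluorescence with signal to noise across triplicate slides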
[3] = small-molecule microarray binders of probe aCHRDL2, primary screen, biochemical, biotinylated probe, 635/667 nm fluorescence (AID 1100); settings: higher = more signal
[4] = splicing luciferase reporter signal modulators, primary screen, spliceosome inhibition project, cell-based, HEK293, splice +/- reporter (AID 1101); settings: luminescence, 24 h, higher = more signal, called active from +8 up or from −8 down;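 note: HEK293 cells carrying a splicing-competent luciferase reporter gene; test concentration not given here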
[5] = molecular target: Fibroblast growth factor 10 (Homo sapiens) (UniProt O15520); test: FGF10 binders on small-molecule microarrays, primary screen, biochemical, small-molecule microarray, 635 nm fluorescence (AID 1102); settings: FGF10 binding, fluorescence 635 nm, higher = more signal
[6] = tested on: glycogen synthase kinase-3 (GSK3A per assay name; protocol says GSK3B); test: GSK3 binders on small-molecule microarrays, primary screen, biochemical, small-molecule microarray, 635 nm fluorescence, GSK3A (AID 1103); settings: small-molecule microarray binding, fluorescence 635 nm; higher = more signal; note: the record names both GSK3A and GSK3B
[7] = molecular target: Epidermal growth factor receptor (Homo sapiens) (UniProt P00533); test: EGFR binders on small-molecule microarrays, primary screen, biochemical, small-molecule microarray, 635 nm fluorescence (AID 1104); settings: EGFR binding, higher = more signal;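 note: score merges 667 nm emission intensity with spot signal to noise over triplicate slides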
[8] = molecular target: Follistatin-related protein 3 (Homo sapiens) (UniProt O95633); test: FSTL3 binders on small-molecule microarrays, primary screen, biochemical, small-molecule microarray, 635 nm fluorescence (AID 1105); settings: FSTL3 binding, higher = more signal;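 note: score merges emission near 667 nm and signal to noise per printed spot across three slides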
[9] = molecular target: Dickkopf-related protein 1 (Homo sapiens) (UniProt O94907); test: DKK1 binders on small-molecule microarrays, primary screen, biochemical, small-molecule microarray, 635 nm fluorescence scan (AID 1106); settings: DKK1 binding, higher = more signal;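 note: score merges emission near 667 nm with signal to noise over three replicate slides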
[10] = tested on: Inhibin beta A chain (activin A); test: INHBA (activin A) binders on microarrays, primary screen, biochemical, small-molecule microarray, 635 nm fluorescence scan (AID 1107); settings: small-molecule microarray binding, higher = more signal;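 note: mouse activin A protein probed at 4.33 µg/mL on printed slides; score merges bound-protein fluorescence near 667 nm with spot signal-to-noise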
[11] = tested on: Human papillomavirus type 1a protein E7 (residues 44-93); test: HPV1a E7 fragment binders on microarrays, primary screen, biochemical, small-molecule microarray, residues 44-93, 635 nm fluorescence (AID 1108); settings: small-molecule microarray binding, fluorescence 635 nm; higher = more signal;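 note: E7 fragment applied at 1 µg/mL in TBST for 1 h at 4 C; score combines spot fluorescence with its signal to noise ratio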
[12] = modulators of HCV replicon luciferase signal, primary screen, HCV replication inhibitor project, Huh7 cells, luciferase reporter (AID 1109); settings: 48 h, higher = more signal;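 note: huh7 hepatoma cells harbouring a luciferase neomycin HCV replicon reporter; luciferase luminescence as measure of HCV replicon replication; test concentration not given here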
[13] = molecular target: Left-right determination factor 2 (Homo sapiens) (UniProt O00292); test: LEFTY2 binders on small-molecule microarrays, primary screen, biochemical, small-molecule microarray, 635 nm fluorescence scan (AID 1110); settings: LEFTY2 binding, higher = more signal
[14] = molecular target: Calmodulin-1 (Homo sapiens) (UniProt P0DP23); test: CALM1 binders on microarrays, EGTA buffer, profiling panel, biochemical, small-molecule microarray, Cy5-labelled CALM1 (AID 1111); settings: Cy5-CALM1 binding fluorescence, higher = more signal;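 note: labelled calmodulin applied in Tris saline Tween buffer holding calcium plus EGTA and DTT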
[15] = molecular target: Calmodulin-1 (Homo sapiens) (UniProt P0DP23); test: calcium-bound CALM1 binders on microarrays, profiling panel, artefact control for SMM control-protein annotation, biochemical, small-molecule microarray, Cy5-labelled CALM1, plus calcium (AID 1112); settings: Cy5-CALM1 binding fluorescence, higher = more signal;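 note: score merges spot fluorescence with signal to noise from triplicate slides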
[16] = small-molecule microarray binders of probe aWnt5a, primary screen, biochemical, biotinylated probe, 635/667 nm fluorescence (AID 1113); settings: higher = more signal;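 note: score merges 667 nm fluorescence intensity with signal-to-noise per printed feature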
[17] = small-molecule microarray binders of probe aShh, primary screen, biochemical, biotinylated probe, 635/667 nm fluorescence (AID 1114); settings: higher = more signal;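 note: probe is biotin-labelled aShh protein from a stem cell growth factor screen; measures binding of labelled protein to compounds printed on the slide; score merges feature fluorescence at 667 nm with signal-to-noise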
[18] = small-molecule microarray binders of probe aNog, primary screen, biochemical, biotinylated probe, 635/667 nm fluorescence (AID 1115); settings: higher = more signal;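 note: probe is biotinylated aNog protein used at 0.15 µg/mL for 1 h at 4 C; z-score combines 667 nm fluorescence of each spot with its signal to noise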
[19] = molecular target: Torsin-1A-interacting protein 1 (Homo sapiens) (UniProt Q5JTV8); test: LAP1 binders from COS7 cell lysate, primary screen, small-molecule microarray, 635/667 nm fluorescence (AID 1116); settings: COS7-hLAP1 lysate binding, 635 nm fluorescence, higher = more signal
[20] = molecular target: Alpha-bungarotoxin (Bungarus multicinctus) (UniProt P60615); test: alpha-bungarotoxin binders on microarray, profiling panel, artefact control for SMM control protein annotation, biochemical, small-molecule microarray, Alexa647 label, 635/667 nm fluorescence (AID 1117); settings: alpha-BTX-A647 binding fluorescence, higher = more signal
Sequence of Alpha-bungarotoxin (Bungarus multicinctus) (P60615 whole entry, looked up): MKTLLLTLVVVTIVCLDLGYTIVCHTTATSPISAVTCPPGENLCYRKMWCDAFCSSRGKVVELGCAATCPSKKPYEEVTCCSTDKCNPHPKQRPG

Sequence of Torsin-1A-interacting protein 1 (Homo sapiens) (Q5JTV8 whole entry, looked up): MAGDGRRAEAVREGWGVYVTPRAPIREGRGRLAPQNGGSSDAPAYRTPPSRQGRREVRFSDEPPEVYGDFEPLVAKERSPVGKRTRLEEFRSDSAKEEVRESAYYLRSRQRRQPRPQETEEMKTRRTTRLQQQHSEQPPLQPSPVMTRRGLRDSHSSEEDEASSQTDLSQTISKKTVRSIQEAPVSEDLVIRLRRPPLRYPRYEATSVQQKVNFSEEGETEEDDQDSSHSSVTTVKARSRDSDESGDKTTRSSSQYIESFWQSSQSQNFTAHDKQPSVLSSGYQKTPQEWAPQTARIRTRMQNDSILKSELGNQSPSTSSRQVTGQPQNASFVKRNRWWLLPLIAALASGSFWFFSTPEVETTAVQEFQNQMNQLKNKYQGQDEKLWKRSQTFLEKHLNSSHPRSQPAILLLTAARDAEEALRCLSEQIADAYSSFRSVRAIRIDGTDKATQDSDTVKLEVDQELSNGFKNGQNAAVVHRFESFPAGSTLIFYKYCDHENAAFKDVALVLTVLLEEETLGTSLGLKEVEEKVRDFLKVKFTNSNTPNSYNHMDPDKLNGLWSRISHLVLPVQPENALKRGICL
Sequence of Dickkopf-related protein 1 (Homo sapiens) (O94907 whole entry, looked up): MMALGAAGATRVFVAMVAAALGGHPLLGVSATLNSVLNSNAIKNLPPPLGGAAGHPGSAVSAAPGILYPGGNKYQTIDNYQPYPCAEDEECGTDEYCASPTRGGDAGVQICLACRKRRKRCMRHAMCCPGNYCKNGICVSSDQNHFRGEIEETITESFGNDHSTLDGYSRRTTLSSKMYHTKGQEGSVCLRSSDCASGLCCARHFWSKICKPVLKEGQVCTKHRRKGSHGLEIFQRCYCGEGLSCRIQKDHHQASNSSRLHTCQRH
Sequence of Follistatin-related protein 3 (Homo sapiens) (O95633 whole entry, looked up): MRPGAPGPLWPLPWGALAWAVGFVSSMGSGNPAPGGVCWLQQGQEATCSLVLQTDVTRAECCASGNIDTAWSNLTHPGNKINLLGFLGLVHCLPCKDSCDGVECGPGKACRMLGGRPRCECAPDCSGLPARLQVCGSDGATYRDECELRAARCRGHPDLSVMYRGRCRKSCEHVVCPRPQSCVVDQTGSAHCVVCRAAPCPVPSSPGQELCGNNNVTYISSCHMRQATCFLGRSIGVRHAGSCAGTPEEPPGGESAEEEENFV
Sequence of Fibroblast growth factor 10 (Homo sapiens) (O15520 whole entry, looked up): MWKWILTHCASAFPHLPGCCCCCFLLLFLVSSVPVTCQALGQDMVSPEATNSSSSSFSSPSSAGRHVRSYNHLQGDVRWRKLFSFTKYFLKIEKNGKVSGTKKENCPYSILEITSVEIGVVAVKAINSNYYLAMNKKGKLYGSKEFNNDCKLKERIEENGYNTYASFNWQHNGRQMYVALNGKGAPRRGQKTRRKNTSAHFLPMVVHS
Sequence of Left-right determination factor 2 (Homo sapiens) (O00292 whole entry, looked up): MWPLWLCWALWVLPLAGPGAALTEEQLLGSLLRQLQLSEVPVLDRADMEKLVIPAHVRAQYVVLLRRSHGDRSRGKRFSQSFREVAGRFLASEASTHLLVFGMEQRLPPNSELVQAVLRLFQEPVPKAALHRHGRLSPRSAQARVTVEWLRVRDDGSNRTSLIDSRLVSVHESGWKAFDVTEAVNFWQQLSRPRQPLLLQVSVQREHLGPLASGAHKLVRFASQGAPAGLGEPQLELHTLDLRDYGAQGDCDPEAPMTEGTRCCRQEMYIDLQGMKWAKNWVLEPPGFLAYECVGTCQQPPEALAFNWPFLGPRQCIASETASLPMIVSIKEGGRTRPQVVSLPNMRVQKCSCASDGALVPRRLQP
Sequence of Epidermal growth factor receptor (Homo sapiens) (P00533 whole entry, looked up): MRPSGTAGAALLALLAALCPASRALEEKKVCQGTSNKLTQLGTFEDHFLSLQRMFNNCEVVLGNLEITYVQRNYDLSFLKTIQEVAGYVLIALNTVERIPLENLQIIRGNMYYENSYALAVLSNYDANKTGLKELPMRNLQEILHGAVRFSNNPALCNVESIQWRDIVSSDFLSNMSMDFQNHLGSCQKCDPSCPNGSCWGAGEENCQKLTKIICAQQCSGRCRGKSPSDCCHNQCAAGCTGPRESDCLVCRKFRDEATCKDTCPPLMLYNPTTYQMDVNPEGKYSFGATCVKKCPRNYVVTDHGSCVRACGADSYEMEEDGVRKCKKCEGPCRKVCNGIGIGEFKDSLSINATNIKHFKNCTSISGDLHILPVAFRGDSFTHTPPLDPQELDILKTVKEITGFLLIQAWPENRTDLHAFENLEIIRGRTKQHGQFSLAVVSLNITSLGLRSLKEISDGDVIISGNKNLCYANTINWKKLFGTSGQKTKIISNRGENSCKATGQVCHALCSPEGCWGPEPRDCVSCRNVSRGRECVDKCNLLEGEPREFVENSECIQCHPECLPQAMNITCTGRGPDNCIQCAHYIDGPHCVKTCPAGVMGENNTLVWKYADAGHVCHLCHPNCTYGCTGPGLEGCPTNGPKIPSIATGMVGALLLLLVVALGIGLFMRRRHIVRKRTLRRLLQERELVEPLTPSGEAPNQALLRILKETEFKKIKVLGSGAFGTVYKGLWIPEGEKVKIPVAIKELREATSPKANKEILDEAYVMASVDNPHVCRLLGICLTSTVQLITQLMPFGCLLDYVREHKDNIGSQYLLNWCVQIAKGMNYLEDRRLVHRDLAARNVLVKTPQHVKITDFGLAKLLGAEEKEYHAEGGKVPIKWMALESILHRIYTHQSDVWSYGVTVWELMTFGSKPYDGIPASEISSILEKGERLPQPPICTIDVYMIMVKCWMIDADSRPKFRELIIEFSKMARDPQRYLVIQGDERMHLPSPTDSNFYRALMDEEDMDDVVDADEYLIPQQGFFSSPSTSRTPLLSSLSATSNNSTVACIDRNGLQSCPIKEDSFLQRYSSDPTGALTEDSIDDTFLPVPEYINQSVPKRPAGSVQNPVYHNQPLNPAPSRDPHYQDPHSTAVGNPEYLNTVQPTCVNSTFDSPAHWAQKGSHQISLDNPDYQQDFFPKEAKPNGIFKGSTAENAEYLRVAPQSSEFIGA

SMILES	composite z-score [1]	composite z-score [2]	composite z-score [3]	z-score [4]	composite z-score [5]	composite z-score [6]	composite z-score [7]	composite z-score [8]	composite z-score [9]	composite z-score [10]	composite z-score [11]	z-score [12]	composite z-score [13]	composite z-score [14]	composite z-score [15]	composite z-score [16]	composite z-score [17]	composite z-score [18]	composite z-score [19]	composite z-score [20]
COc1ccc(CCNC(=O)[C@@H]2c3ccccc3C(=O)N(CC34CC5CC(CC(C5)C3)C4)[C@H]2c2ccc(CO)cc2)cc1	0.959	-0.0038	0.309	-1.02 (inactive)	1.06	0.406	0.277	0.644	0.323	0.64	1.29	-2.34	0.453	1.67	0.576	-0.0286	0.0381	-0.338	0.321	0.664
CN(C)C(=O)[C@@]1(CCS(=O)(=O)c2ccccc2)N=C(c2ccc(OCCCO)cc2)O[C@H]1c1ccccc1N=[N+]=[N-]	1.44	0.466	0.817	-0.445 (inactive)	1.36	1.29	0.193	1.03	-0.0735	0.786	1.43	-0.235	0.258	-0.038	-0.0024	0.0445	0.199	-0.484	1.56	0.901
COCCn1c(C(=O)N2CCCC2)cc2c1C[C@H]1CN(C(=O)c3ccccc3)[C@@](Cc3ccccc3)(C(=O)OC)[C@@H]21	1.06	0.592	0.268	-1.09 (inactive)	1.15	1.26	-0.273	0.166	0.257	0.693	1.51	-0.976	0.222	1.89	0.808	0.869	1.3	2.73	1.12	0.253
NCCCC[C@@H]1NC(=O)[C@H]2C[C@@H](C(=O)NCc3ccc(F)cc3)[C@@H](c3cccc(OCCO)c3)N2C1=O	1.43	0.0142	-0.142	-0.436 (inactive)	1.32	1.34	0.803	1.47	1.6	0.799	1.43	-2.1	1.13	0.986	-0.75	0.0077	-0.0119	0.127	1.92	0.538
[N-]=[N+]=Nc1ccccc1[C@@H]1OC(c2ccc(OCCCO)cc2)=N[C@]1(Cc1ccccc1)C(N)=O	0.807	0.818	0.578	0.336 (inactive)	-0.121	-0.235	-0.236	-0.294	-0.205	0.982	1.06	-0.837	-0.391	1.04	0.719	-0.166	0.173	-0.0956	0.0305	0.209
